Source: the supplement of paper PMC12632987
Where a chain is given by its changes, count along the chain named.

B1: GBRAPL2_0_7228 (protein)
chain: IEEEIEKISKLSIEEAAKAAVELVKEMAESGKYSLEEIEEFVEKAAEVLEKKIKEEKKEESLDIAAETADEVRKILEKIDPNLAAYAASEIGSGIMEAIS
B2: GBRAPL2_0_7223 (protein)
chain: MEKLKEEMLKLSIEEASKKAVETVKEMVESGKYSLEEIEEKIEAMAEVLGELLKKEKKEEAEEIAIKAADEIRKILEKKDPNLAAFAYSEIGAEIMEARE
B3: GBRAPL2_0_7210 (protein)
chain: MEKILEEAKKLSVEEAAEYAVETVEELVKSGSLSPEELAELAKELLKVLIEKVKENGKEEDVEIADETIDRVREILRPVDPRLAAYVATEGYSELLELEE
B4: GBRAPL2_0_7234 (protein)
chain: KEELLKELLSLSLEEAKKAIKELAEEVIKLIKEDPEKGIEKAIELAEVFAEYLIERKDEELAKVIDEAIDKIVKEVEKVDPNAAAEIASEIGSAIYEVES
B5: GBRAPL2_0_7239 (protein)
chain: MEELLKELLSLSLEEAKKKIKEKTEEAVKLIRKDPEKGLKYAEELVEVFAEVVVERKNEELEEVVDEATDRLVEEAAKIDPNEAAYLAAIRGSAIAEVEL
B6: GBRAPL2_0_7211 (protein)
chain: MEEILEKAKKLSVEEAAKYAVETVKSLVESGSLSPEELAELATKLLKVLIEKVKKDGKEESVEIAVETADKIREILKPVDPNLAADVDTEALSEILELEE
B7: GBRAPL2_0_7208 (protein)
chain: YKERIEEAKKLSPEEAYKALKELVKEIAEDKSISAEEREEILEEIIELAYEIYKKEKTEEAEKAFDEIVDLAVKAAAKVDPNLAAYIASFGGSLIMEAES
B8: GBRAPL2_0_7236 (protein)
chain: MEELLKRLLSLSLEEAKKEIKELAEKAIKLIKKDPEKGIKYAEELAKVFAEYLEKTKNEELAEVIDEAIDKIVEEVAKVDPNAAAAIASEIGSALYEVES
B9: GBRAPL2_0_7219 (protein)
chain: MEEKVEEMKKLSIKEAAEAAVKLIKEMVESGKYSLEEIAEAVEKLAEVLGEKLKKEKKEEAEDIALEAARKIREILAKRDPNLAAYAYSEIGAEIMEASS
B10: GBRAPL2_0_7222 (protein)
chain: MEELKEEMLKLSIEEASEKAVKTIKEAVESGKYSLEEIAELIEEMAEVIGELLKKEKKEESVDIAIEAADKIREILEKVDPNLAAYAYSEIGAEIMEAEE
B11: GBRAPL2_0_7233 (protein)
chain: MEEIVEELKKLSVEEAAEYFVKKVKEMVESGKYSLEEIEELIEKLAEVLGEKLKKNKKEEDLDIAAEAADKVREILLKRDPNLAAFAASEIGAEIMEAWS
B12: GBRAPL2_0_7240 (protein)
chain: MEALKAELLALSLEEAIARIEALTDEAVALIRADPEAGLAAAEELVEVLAEVVVERKDERLEEAVEAATDRLAAVVAEVDPREAAYLRAIMGSAIAEVES
B13: GBRAPL2_0_7209 (protein)
chain: YKERIEEAKKLSPEEAFKALKKLVKELAEDDSVSLEELEEILEAILELAYEIYKKEKTEEAEKAFDEIVDLATEAAAKRDPRLAAYIATFGGSLIMEAEL
B14: GBRAPL2_0_7212 (protein)
chain: MEEILEEISKLSIEEAAEKAIKLVKELVESKSLSTEELFELAKKLLEIIVEKVKEENKEESLEIARETADEIYEILKKVDPKEAAYVYTEIMEKILELEE
B15: GBRAPL2_0_7226 (protein)
chain: MEETLEKIKKLSIKEAAEYVVEKVEELVKSGKYSLEEIEEIVSALADELGEKLKKENKEEGLDYAAEAADRIREILSKLDPNLAAFAYSEIGSEIMEAES
B16: GBRAPL2_0_7217 (protein)
chain: MEELIEKAKELSVEEAAELFVEEVKRLVESGKATDEELMELVEKAAEVLEEKMKESKDEEDEDIALEAADRIREILAEKDPRLAAYAYSEIGAGIMEASS
B17: GBRAPL2_0_7221 (protein)
chain: MEKLVEEMKKLSVEEAAERFVKEIKEAVESGKYSLDEIAELIEAMAKVLGELLKKNKKEEDFDIAMKAADEVRKILEKVDPNLAAYAYSEIGAEIMEAEE
B18: GBRAPL2_0_7207 (protein)
chain: YEKEIEKAKTLTPEEAFKALKKLVKKLAKDKSVSKEELEALLEAILDLAYEIMAKEKTEEAEKAFDEIAEEATKAAAKRDPNLAAYIASYAGSLLMEYES
B19: GBRAPL2_0_7238 (protein)
chain: AEELLKKLLEASVEEAIAAIKEAAEKAVKEIEKDPEAGLKAAEELAEVFAEVIIERKNEEVIKAVEEAADRIVAAAAKVDPNAAAYIASIIGSALYEYES
B20: GBRAPL2_0_7229 (protein)
chain: IEEEIEEMKKLSIEEAAKRAVELVKEMAESGKYSLEEIAEFVEKAAEVLGEKLKEEKKEEGLDIAAEAADEIRKILSKIDPNLAAYAASEIGSEIMEVIS
B21: GBRAPL2_0_7230 (protein)
chain: IEERVEEMSKLSIEEAAAYAVEKVREMAESGEYSLEEIEEFVEKAAEVLGKKLKEEKKEEGLDIAAEAAREIREILSKVDPRLAALAESEIGAAIMEAEL
B22: GBRAPL2_0_7216 (protein)
chain: MEELVEEARKLSIEEAAKLFVEKVKELVESGKATDEELMELVEAGAKVLGEKLKKEKKEEGLDIAMKAADEIREILEKKDPNLAAYAYSEIGAEIMEAAS
B23: GBRAPL2_0_7224 (protein)
chain: MEEWIEKLKKLSIEEAAALVVEKIKELVESGKYSLEEIAEIVEKLARVLGEKLKEENKEEGLDLAAKAADEIRKILEKVDPNLAAFADSEIGSEIMEASS
B24: GBRAPL2_0_7225 (protein)
chain: B23 chain with W4E, I5L, A18K, L19Y, I24V, E40D, E77S, V79L, F86Y, S93A
B25: GBRAPL2_0_7227 (protein)
chain: IEEKIKEMSKLSIEEAAKKAVELVKEMAESGKYSLEEIEEFVEAAAEVLGKKIKEEKKEEGLDIADEAARKIREILSKVDPRLAAYAASEIGAAIMEAIS
B26: GBRAPL2_0_7237 (protein)
chain: MEELLEKLLSLSLEEAKKEIKKLADEVIELLRKDPEKGKEAAEELAEVFSEYLEKTKNEELEEVIDEAIDKIVEEMSKIDPREAAYIDSIFGSAIMEVEG
B27: GBRAPL2_0_7215 (protein)
chain: MEELVEEAKKLSVEEAAELFVKRVEELVESGKATREELEALVEAAAKVLGEKIKKNKNEEDLDIAAEAADRIREILAKVDPELAAYADSEIGAEIMEAFS
B28: GBRAPL2_0_7213 (protein)
chain: MEEFLKELKSLSIEEAAEKFVKKIEEMAKSGKYSLEEIEEIVEEMAKVLGEKVKKEKKEESLDIAAEAADKVREILEKIDPNLAAYAYSEIGAEIMEAAE
B29: GBRAPL2_0_7220 (protein)
chain: MEEFVKEMLELSIKEAAEAAVKYIKELVESGKYSLEEIEEAVEKIAEVLGEKLKKEKKEEAEDIAMEAADEIRKILSEKDPNLAAYAYSEIGAEIMEAWS
B30: GBRAPL2_0_7232 (protein)
chain: MEEKIEELKKLSVEEAAKYFVETVKEAVESGKYSLEEIAELIEKMAEVLGEKLKEVKKEEAIDIAAKAADEVRKILSKLDPNLAAYAASEIGAEIMEAWS
B31: GBRAPL2_0_7218 (protein)
chain: MEELVEKARKLSVEEAAELFVEKVRELVESGKATDEELEALVEAAAEVLEEKIKKNKNEKDLDIAAEAADRIREILAKKDPRLAAFADSEIGAGIMEAAS
B32: GBRAPL2_0_7214 (protein)
chain: MEEFLEELKKLSIEEAAKKAVEKVREMAESGKYSLEEIEEFVEKMAEVLGEKIKKEKKEESLDIAAEAADEIRKILEKVDPRLAAYADSEIGAEIMEAEE

Target: GABARAPL2, P60520
Assay: median log2 fold change of GCK-ALFA target abundance (FLAG IP / Myc IP barcode read proportion) (log2 ratio); each designed protein is fused to an ALFA-tag nanobody in HEK293 cells to bring the named protein to FLAG-tagged glucokinase (GCK); Myc marks an untargeted standard; higher = target protein stabilised (more abundant)
Settings: target protein: 3xFLAG-MCP-GCK-ALFA reporter; HEK293 landing pad (RPLP)
Outline: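 Sequencing of reverse-transcribed, amplified circular RNA barcodes from anti-FLAG and anti-Myc immunoprecipitates provided the readout for an ALFA-nanobody-fused binder library recombined into HEK293 landing-pad cells. Those cells were induced with 2 μg mL^−1 doxycycline, transfected with a plasmid expressing a FLAG-tagged target and a Myc-tagged standard, and lysed after 48 h. Target abundance is the per-binder median log2 ratio of FLAG to Myc barcode read proportions. Only barcodes at a proportion of ≥10^−7 in both replicates and binders with ≥3 barcodes per replicate were kept, with a 10^−6 pseudocount added before the two replicates were pooled.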

Sequence of GABARAPL2, P60520 (P60520 whole entry, the tested form may be a part): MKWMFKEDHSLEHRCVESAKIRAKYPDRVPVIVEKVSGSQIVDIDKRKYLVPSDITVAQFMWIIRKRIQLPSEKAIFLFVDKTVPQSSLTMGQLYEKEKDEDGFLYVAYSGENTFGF

Binder | median log2 fold change
B1 | 0.048
B2 | 0.33
B3 | -0.00179
B4 | 0.244
B5 | 0.0745
B6 | 0.109
B7 | 0.152
B8 | 0.224
B9 | 0.00483
B10 | 0.133
B11 | 0.0153
B12 | 0.0165
B13 | -0.227
B14 | 0.328
B15 | 0.24
B16 | -0.0345

Binder | median log2 fold change
B17 | 0.0252
B18 | -0.0647
B19 | 0.0105
B20 | -0.0242
B21 | 0.138
B22 | 0.169
B23 | 0.136
B24 | -0.0692
B25 | 0.213
B26 | -0.0207
B27 | 0.0633
B28 | -0.118
B29 | -0.0156
B30 | 0.0832
B31 | 0.21
B32 | 0.0795
